Screening results as filed in PubChem.
Shown are actives, neighbours in structure and some others; about 6.5% of the full set was active somewhere.
VACV mCherry inh = inhibitors of vaccinia virus infection (mCherry reporter signal). Vaccinia virus mCherry reporter infection, fluorescence. AID 720579. 310,000 tested, 0.63% active. Potency, µM (doses to about 36.5 µM), usual class: inhibitors; calls by dose curve; tested in A549 cells; note: nearly all actives have a fitted effect of over 35% in size
Marburg entry inh = Marburg virus entry inhibition. Marburg virus pseudotyped entry inhibition, cell reporter. 300,000 tested, 1.8% active. Potency, µM (titrated, usually from 37.8 µM), usual class: inhibitors. AID 540276; calls by dose curve; tested in HEK293 cells
HCMV inh = blocks human cytomegalovirus replication; HFF cells, HCMV-luciferase reporter, 72 h; hits give low values; activity change, negative = inhibition, % at 57.5 µM; 410,000 tested, 4.5% active; AID 1259415; in the data active = activity change below about -60%; inconclusive = no clear call, values can overlap the other calls; inactive = above about -39%
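HFF cells seeded 16 h at 37C, treated with compounds, infected with luciferase-reporter HCMV at MOI 1 PFU/cell; luciferase read at 72 h post infection, normalized to buffer-only and Salinomycin controls.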
Lassa entry inh = blocks Lassa virus binding to or entry into cells. Potency, µM (highest dose often 37.9 µM), actives largely listed as inhibitors. AID 540256. Lassa virus pseudotype entry inhibition, cell reporter. 300,000 tested, 1.2% active; calls by dose curve; tested in HEK293 cells; note: nearly all actives have a fitted effect of over 50% in size
VACV Venus inh = inhibitors of vaccinia virus (Venus reporter). Vaccinia virus Venus reporter expression, fluorescence. Potency, µM (doses to about 36.5 µM), actives largely listed as inhibitors. 330,000 tested, 0.46% active. AID 720580; calls by dose curve; tested in A549 cells; note: nearly all actives have a fitted effect of over 30% in size
FMDV inh = blocks foot and mouth disease virus; FMDV antiviral cell-based qHTS; Potency, µM (titrated, usually from 57.9 µM), usual class: inhibitors; 410,000 tested, 1.2% active; calls by dose curve; tested in HEK293T cells; note: read-out not given here; nearly all actives have a fitted effect of over 45% in size
Each line names hits and unclear results; the compound was inactive in the other large screens; ! = not active in a repeat.

CCOc1ccc(N2C(=O)/C(=C/c3ccc(C)o3)C(=O)NC2=S)cc1	FMDV inh 40µM (no result: VACV mCherry inh, Marburg entry inh, Lassa entry inh, VACV Venus inh)
COc1cccc(C(=O)Nc2ccc(Oc3cccc(C(F)(F)F)c3)nc2)c1	Marburg entry inh 8.9µM, HCMV inh -74, Lassa entry inh inconclusive, VACV Venus inh inconclusive
O=C(/C=C/c1cc(Br)ccc1O)c1ccco1	VACV mCherry inh inconclusive, HCMV inh -79, FMDV inh inconclusive (no result: Marburg entry inh, Lassa entry inh)
O=C(Nc1onc2c1CCCC2)c1ccccc1	Marburg entry inh inconclusive, Lassa entry inh inconclusive
CCCC(=O)NC(c1ccccc1)c1c(O)ccc2ccccc12 (stereo not drawn)	none (no result: VACV mCherry inh, Marburg entry inh, Lassa entry inh, VACV Venus inh)
O=c1c(S(=O)(=O)c2ccccc2)cn(Cc2ccccc2)c2cc(N3CCCC3)c(F)cc12	none (no result: Marburg entry inh)
COC(=O)c1c(NC(=O)c2nc3ccccc3s2)sc2c1CC(C)(C)NC2(C)C	VACV mCherry inh inconclusive, VACV Venus inh 11.2µM (no result: Marburg entry inh, Lassa entry inh)
CCOC(=O)c1ccc(N2C(=O)c3n[nH]c(-c4ccco4)c3C2c2ccc(OC)cc2OC)cc1 (stereo not drawn)	Marburg entry inh inconclusive, HCMV inh -105, Lassa entry inh inconclusive, FMDV inh inconclusive
CC[C@@H](C)[C@@H](C(=O)Nc1ccc(C)cc1)N1Cc2ccccc2C1=O	none
COc1cc([C@@H]2c3cc4c(cc3C[C@H]3COC(=O)[C@@H]32)OCO4)cc(OC)c1O	VACV mCherry inh 10µM, VACV Venus inh inconclusive (no result: Marburg entry inh, HCMV inh, Lassa entry inh, FMDV inh)
Cc1ccc(C(C)(C)C)c(SCC(=O)Nc2nnc(C)s2)c1	Marburg entry inh 7.1µM, HCMV inh inconclusive, Lassa entry inh 7.1µM
Cc1ccc(NC(=O)Cc2ccccc2Cl)cc1S(=O)(=O)N(C)C	VACV mCherry inh inconclusive, Marburg entry inh inconclusive, Lassa entry inh inconclusive
C=CCOc1ccc(CN(C)C(=O)CNC(=O)c2ccc(-c3ccccc3)cc2)cc1	Marburg entry inh inconclusive, HCMV inh -80.7, Lassa entry inh inconclusive, FMDV inh 12.6µM
Cc1ccc(-n2c(-c3cccs3)nc3nc4ccccc4nc32)cc1	HCMV inh -63 (no result: VACV mCherry inh, Marburg entry inh, Lassa entry inh, VACV Venus inh, FMDV inh)
COc1ccc([C@]23Cc4cc(OC)c(OC)cc4[C@H](O2)C2=C(CC4(CCCCC4)OC2=O)O3)cc1	none (no result: VACV mCherry inh, HCMV inh, Lassa entry inh, VACV Venus inh, FMDV inh)
CC(C)Cn1c(CN2CCN(c3cccc(Cl)c3)CC2)nc2c1c(=O)[nH]c(=O)n2C	VACV mCherry inh inconclusive, Marburg entry inh inconclusive, HCMV inh inconclusive, Lassa entry inh inconclusive
Cc1ccc(Sc2ccc(C(=O)N3CCOCC3)cc2[N+](=O)[O-])cc1	HCMV inh -75 (no result: VACV mCherry inh, Marburg entry inh, Lassa entry inh, VACV Venus inh)
CCCC(=O)NC(C)c1nc2ccccc2n1CC (stereo not drawn)	none (no result: Marburg entry inh, Lassa entry inh)
CC(=O)Nc1ccc(C(=O)Nc2cccc(S(=O)(=O)N(C)c3ccccc3)c2)cc1	FMDV inh inconclusive (no result: VACV mCherry inh, Marburg entry inh, Lassa entry inh, VACV Venus inh)
Cn1nc(CC(=O)NCc2ccc(C(F)(F)F)cc2)c2ccccc2c1=O	Marburg entry inh inconclusive, FMDV inh 15.8µM (no result: VACV mCherry inh, VACV Venus inh)
Cc1ccc(C2=CC(c3ccc(N(C)C)cc3)n3nnnc3N2)cc1 (stereo not drawn)	VACV mCherry inh inconclusive, HCMV inh -76.1 (no result: Marburg entry inh, Lassa entry inh)
CC1=C/C(=N\NC(=S)Nc2cccnc2)CC(C)(C)C1	HCMV inh -71.9
CCCC(O)(c1ccccc1)C(CN1CCOCC1)c1ccccc1 (stereo not drawn)	HCMV inh inconclusive (no result: VACV mCherry inh, Marburg entry inh, Lassa entry inh, VACV Venus inh)
CC(C)C(=O)N1CCN(c2ccc(NC(=O)c3cccs3)cc2Cl)CC1	HCMV inh -85, FMDV inh inconclusive (no result: VACV mCherry inh, Marburg entry inh, Lassa entry inh, VACV Venus inh)
N#CC1=C(N)Oc2cc(N)ccc2C1c1ccc(F)cc1 (stereo not drawn)	Marburg entry inh inconclusive (no result: VACV mCherry inh, VACV Venus inh)
COc1ccc2cc3cc(C(=O)Nc4ccccc4C)oc3nc2c1	VACV Venus inh inconclusive
CC1CCN(CC(=O)Nc2cccc(C(=O)Nc3cccc(C(F)(F)F)c3)c2)CC1	Marburg entry inh 8.9µM, Lassa entry inh inconclusive, VACV Venus inh inconclusive
O=C1C(=O)N2C(=C1C(=O)N1CCCCCC1)c1ccccc1CC21CCCC1	HCMV inh -66
Cc1cccc(C(=O)N2CCc3cc(CNS(=O)(=O)c4cccs4)ccc32)c1	HCMV inh -62, Lassa entry inh inconclusive, FMDV inh inconclusive (no result: Marburg entry inh)
COCC(=O)O[C@]1(CCN(C)CCCc2nc3ccccc3[nH]2)CCc2cc(F)ccc2[C@@H]1C(C)C	Marburg entry inh 7.3µM, HCMV inh -98, Lassa entry inh 5.2µM, VACV Venus inh inconclusive, FMDV inh inconclusive
CC(NC(=O)c1cccc(C(F)(F)F)c1)C(c1ccccc1)N1CCOCC1 (stereo not drawn)	HCMV inh -62
Cc1sc(NC(=O)c2ccccc2)c(C(c2ccccn2)N2CCN(CCO)CC2)c1C (stereo not drawn)	VACV mCherry inh inconclusive, Marburg entry inh inconclusive, HCMV inh -62.4, VACV Venus inh inconclusive
CCOC(=O)c1cc2c(=O)n3ccccc3nc2n(CCOC)c1=NC(=O)c1c(-c2c(F)cccc2Cl)noc1C	Marburg entry inh inconclusive, HCMV inh -61!, Lassa entry inh inconclusive
CCCn1c2ccccc2c2nnc(SC(CC)C(=O)Nc3cc(C)on3)nc21 (stereo not drawn)	Marburg entry inh 13µM, Lassa entry inh inconclusive, VACV Venus inh inconclusive (no result: VACV mCherry inh)
CCc1ccc(C(=O)NC(=S)Nc2ccc(N3CCOCC3)cc2)cc1	VACV mCherry inh inconclusive, HCMV inh -89, VACV Venus inh inconclusive (no result: Marburg entry inh, Lassa entry inh)
Cc1ccc(N(CC(=O)N2CCN(c3cccc(Cl)c3)CC2)S(=O)(=O)c2c(C)noc2C)cc1	Marburg entry inh inconclusive, Lassa entry inh inconclusive
O=C(NC(Cc1ccc(O)cc1)C(=O)N=Nc1c(O)[nH]c2ccccc12)c1ccccc1 (stereo not drawn)	HCMV inh -83
c1ccc(N(c2ccccc2)c2nc(N3CCOCC3)nc(N3CCOCC3)n2)cc1	none (no result: VACV mCherry inh, HCMV inh, Lassa entry inh, VACV Venus inh, FMDV inh)
CN(Cc1ccc(Cl)cc1Cl)C(=O)c1cccc(S(=O)(=O)N2CCN(c3ccccc3)CC2)c1	Marburg entry inh inconclusive, HCMV inh inconclusive, Lassa entry inh inconclusive, FMDV inh inconclusive
Cc1ccc(C(c2sc3nc(-c4ccco4)nn3c2O)N2CCCCC2)cc1 (stereo not drawn)	none (no result: Marburg entry inh)
O=C(Nc1ccc(NC(=O)C2CC2)nc1)c1ccccn1	Marburg entry inh inconclusive, Lassa entry inh inconclusive
O=C1C(=C(c2ccccc2)N2CCOCC2)Cc2ccccc21	VACV mCherry inh inconclusive, HCMV inh -99.0, VACV Venus inh 11.2µM, FMDV inh 8.91µM (no result: Marburg entry inh, Lassa entry inh)
N#Cc1ccc(CN2C(=O)c3ccccc3Sc3ccc(C(=O)OCc4ccco4)cc32)cc1	none (no result: Marburg entry inh)
O=C(c1nnsc1S(=O)c1ccc(Cl)cc1)N1CCOCC1 (stereo not drawn)	VACV mCherry inh inconclusive, Marburg entry inh inconclusive, HCMV inh -98, Lassa entry inh inconclusive, VACV Venus inh inconclusive, FMDV inh 35µM
CC(=O)Nc1ccc(S(=O)(=O)N2CCC(C(=O)c3ccc(Cl)cc3)CC2)cc1	Marburg entry inh inconclusive, HCMV inh -62.7, Lassa entry inh inconclusive
